Experimental data from PubChem BioAssay (EPA / NIEHS).
Inconclusive results are not listed. Some structures have more than one record in an assay (separate samples or runs), and their calls can disagree. The source made the active and inactive calls. How the source made its calls: active means hit-call score of the fitted dose curve at least 0.9, where 1 is the maximum; inconclusive means response in the unintended direction; inactive means score below 0.9.

These compounds were tested against Oxysterols receptor LXR-beta (Homo sapiens) (UniProt P55055) (assay: ATG_LXRb_TRANS: Attagene TRANS-FACTORIAL HepG2 Assay for human Liver X Receptor beta (LXRb) (AID 2282981)). Conditions: HepG2 Attagene TRANS GAL4-LXRb reporter, mRNA.
Experimental: ATG_TRANS is a cell-based, multiplexed-readout assay that uses HepG2, a human liver cell line, with measurements taken at 24 hours after chemical dosing in a 24-well plate.ATG_LXRb_TRANS is one of 30 assay component(s) measured or calculated from the ATG_TRANS assay. It is designed to make measurements of mRNA induction, a form of inducible reporter, as detected with fluorescence intensity signals by Reverse transcription polymerase chain reaction (RT-PCR) and Capillary electrophoresis technology.Data from the assay component ATG_LXRb_TRANS was analyzed into 1 assay endpoint. This assay endpoint, ATG_LXRb_TRANS, was analyzed in the positive analysis fitting direction relative to DMSO as the negative control and baseline of activity. Using a type of inducible reporter, measures of mRNA for gain-of-signal activity can be used to understand the reporter gene at the transcription factor-level as they relate to the gene NR1H2. Furthermore, this assay endpoint can be referred to as a primary readout, because this assay has produced multiple assay endpoints where this one serves a reporter gene function. To generalize the intended target to other relatable targets, this assay endpoint is annotated to the nuclear receptor intended target family, where the subfamily is non-steroidal.
Human liver HepG2 cells are transiently transfected with multiple reporter transcription units (MRTUs) in 6-well plates using FuGene 6 reagent (Roche; 3 ml FuGene/1 mg DNA). The MRTU constructs are regulated by a cis-regulating element (promoter). […] A major difference between the CIS and TRANS system is that in CIS activities of endogenous TFs are measured, whereas the TRANS assay evaluates changes in activities of exogenous, chimeric NR-Gal4 proteins. […] At the end of 24 hour incubation, total RNA was isolated using TriZol reagent (Invitrogen). The isolated RNA is then reverse-transcribed using oligo(dT) primer and Mo-MLV reverse transcriptase (Invitrogen) with DNAse I (Ambion) treatment for 30 min. The one-tenth of the produced cDNA was amplified by PCR using Taq DNA polymerase (Invitrogen) and two reporter sequence-specific primers. The PCR products were fluorescently labeled by primer extension with 6-arboxyfluorescein (6-FAM) 5'-labeled reporter sequence-specific primer (2 min at 95 C, 20 s at 68 C and 10 min at 72 C) and these products were digested with 5U of HpaI (New England Biolabs) for 2h at 37 C. The fragments were purified using Qiaquick PCR columns (Qiagen), analyzed on an ABI 3130xL genetic analyzer (Applied Biosystems) with peak positions identified by using a set of X-rhodamine (ROX)-labeled MapMarker1000 molecular weight standards (BioVentures). The raw capillary electrophoresis data was processed using Attagraph software (Attagene).

Sequence of Oxysterols receptor LXR-beta (Homo sapiens) (P55055 whole entry, looked up, the tested form may be a part): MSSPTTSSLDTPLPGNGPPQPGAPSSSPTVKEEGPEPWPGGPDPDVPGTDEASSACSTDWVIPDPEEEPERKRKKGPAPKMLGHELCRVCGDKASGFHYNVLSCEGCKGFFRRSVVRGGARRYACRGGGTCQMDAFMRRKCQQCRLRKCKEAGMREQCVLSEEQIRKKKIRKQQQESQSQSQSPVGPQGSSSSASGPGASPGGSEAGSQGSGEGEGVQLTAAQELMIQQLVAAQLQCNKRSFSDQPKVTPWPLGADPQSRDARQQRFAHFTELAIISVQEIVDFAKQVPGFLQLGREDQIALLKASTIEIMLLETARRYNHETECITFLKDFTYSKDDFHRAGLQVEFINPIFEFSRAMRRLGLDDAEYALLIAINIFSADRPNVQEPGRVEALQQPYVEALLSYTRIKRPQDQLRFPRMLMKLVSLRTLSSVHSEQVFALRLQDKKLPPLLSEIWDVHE

Structure (SMILES) | outcome | AC50
CC1COC(Cn2cncn2)(c2ccc(Oc3ccc(Cl)cc3)cc2Cl)O1 (stereo not given) | inactive | 
CCCCNC(=O)n1c(NC(=O)OC)nc2ccccc21 | inactive | 
CO/C=C(/C(=O)OC)c1ccccc1Oc1cc(Oc2ccccc2C#N)ncn1 | inactive | 
CON(C)C(=O)Nc1ccc(Cl)c(Cl)c1 | inactive | 
CCOC(=O)CC(SP(=S)(OC)OC)C(=O)OCC (stereo not given) | inactive | 
CCCC1COC(Cn2cncn2)(c2ccc(Cl)cc2Cl)O1 (stereo not given) | inactive | 
CC1=C(C(=O)Nc2ccccc2)SCCO1 | inactive | 
C=CCC1=C(C)C(OC(=O)C2C(C=C(C)C)C2(C)C)CC1=O (stereo not given) | inactive | 
CC(Oc1ccc(Cl)cc1Cl)C(=O)O (stereo not given) | inactive | 
Oc1ccccc1-c1ccccc1 | inactive | 
COc1ccc(C(c2ccc(OC)cc2)C(Cl)(Cl)Cl)cc1 | inactive | 
CCNc1nc(Cl)nc(NC(C)C)n1 | inactive | 
Cc1c(F)c(F)c(COC(=O)C2C(/C=C(\Cl)C(F)(F)F)C2(C)C)c(F)c1F (stereo not given) | inactive | 
C=CCC1=C(C)[C@@H](OC(=O)[C@@H]2[C@@H](C=C(C)C)C2(C)C)CC1=O | inactive | 
COC(=O)c1ccccc1C(=O)OC | inactive | 
COc1nc(NC(C)C)nc(NC(C)C)n1 | inactive | 
CNC(=S)S | inactive | 
O=C(Nc1ccccc1)Nc1ccnc(Cl)c1 | inactive | 
N#Cc1nn(-c2c(Cl)cc(C(F)(F)F)cc2Cl)c(N)c1S(=O)C(F)(F)F (stereo not given) | inactive | 11.7 µM (active)

Structure (SMILES) | outcome | AC50
COC(=O)C=C(C)OP(=O)(OC)OC | inactive | 
N#Cc1cc(Br)c(O)c(Br)c1 | inactive | 
CC(C)(C)c1ccc(CSc2cnn(C(C)(C)C)c(=O)c2Cl)cc1 | inactive | 
CC(C)Oc1cc(-n2nc(C(C)(C)C)oc2=O)c(Cl)cc1Cl | inactive | 
COc1nc(C)nc(NC(=O)NS(=O)(=O)c2ccccc2Cl)n1 | inactive | 
Fc1ccc(Oc2ccnc3cc(Cl)cc(Cl)c23)cc1 | inactive | 
COC(=O)C(C)Oc1ccc(Oc2ccc(Cl)cc2Cl)cc1 (stereo not given) | inactive | 
COc1nc(C)nc(NC(=O)NS(=O)(=O)c2ccccc2CCC(F)(F)F)n1 | inactive | 
CCOP(=S)(OCC)SCn1c(=O)oc2cc(Cl)ccc21 | inactive | 
CCCCOC(=O)c1ccccc1C(=O)OCCCC | inactive | 
CCOC(=O)C(Cl)Cc1cc(-n2nc(C)n(C(F)F)c2=O)c(F)cc1Cl (stereo not given) | inactive | 
CN(C)C(=S)SSC(=S)N(C)C | inactive | 
COc1cnc(OC)n2nc(NS(=O)(=O)c3c(OCC(F)F)cccc3C(F)(F)F)nc12 | inactive | 
CC(C)C1(C)N=C(c2nc3ccccc3cc2C(=O)O)NC1=O (stereo not given) | inactive | 
CCON=C(CC)C1=C(O)CC(c2c(C)cc(C)cc2C)CC1=O (stereo not given) | inactive | 
OC(c1ccc(Cl)cc1)(c1cncnc1)c1ccccc1Cl (stereo not given) | inactive | 
CCc1nn(C)c(C(=O)NCc2ccc(C(C)(C)C)cc2)c1Cl |  | 0.343 µM (active)
COP(=S)(OC)Oc1nc(Cl)c(Cl)cc1Cl | inactive | 
